# Measured values as given in PubChem BioAssay.
# Calls of active or inactive are those of the source. Unless noted, how the calls were made is not given here.
# Columns and labels:
# [1] = HepG2 liver cancer cell viability effects, profiling panel, resazurin fluorescence, 24 h, PK04 Diversity Set (AID 1172); details: higher = more signal
# [2] = basal S. cerevisiae growth modulation, no modifier, primary screen, OD600, strain BY4716, 24 h, basal condition (AID 1173); details: OD600, 24 h, higher = more signal, called active from +8 up or from −8 down
# [3] = MM1S myeloma cell viability, profiling panel, resazurin fluorescence, basal, 24 h, PK04 Diversity Set (AID 1174); details: higher = more signal, called active from +8 up or from −8 down;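 further: MM1S multiple myeloma cell line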
# [4] = biological target: Dihydroorotate dehydrogenase (quinone), mitochondrial (Plasmodium falciparum (isolate 3D7)) (UniProt Q08210); assay: PfDHODH enzyme inhibitors, primary screen, biochemical, C-terminal His tag, absorbance 600 nm (AID 1175); details: DCIP absorbance 600 nm, higher = more signal, called active from +8 up or from −8 down;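 further: recombinant parasite enzyme with a five histidine tag at its C terminus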
# Dihydroorotate dehydrogenase (quinone), mitochondrial (Plasmodium falciparum (isolate 3D7)), sequence (Q08210 whole entry, looked up): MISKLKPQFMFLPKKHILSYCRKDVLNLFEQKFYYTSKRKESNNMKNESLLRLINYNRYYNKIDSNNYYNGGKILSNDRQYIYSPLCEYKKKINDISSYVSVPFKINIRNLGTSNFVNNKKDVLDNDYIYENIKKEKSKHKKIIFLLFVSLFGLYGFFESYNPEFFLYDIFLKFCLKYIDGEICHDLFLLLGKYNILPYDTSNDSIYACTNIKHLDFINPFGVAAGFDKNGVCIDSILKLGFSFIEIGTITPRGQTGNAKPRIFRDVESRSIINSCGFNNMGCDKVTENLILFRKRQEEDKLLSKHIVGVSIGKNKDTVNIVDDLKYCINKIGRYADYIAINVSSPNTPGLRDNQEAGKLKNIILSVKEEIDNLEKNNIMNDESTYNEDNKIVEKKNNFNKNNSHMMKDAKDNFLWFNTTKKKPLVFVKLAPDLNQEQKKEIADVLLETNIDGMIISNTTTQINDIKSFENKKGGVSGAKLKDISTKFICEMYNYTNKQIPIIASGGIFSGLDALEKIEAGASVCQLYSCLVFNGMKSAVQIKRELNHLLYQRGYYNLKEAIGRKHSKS
# [5] = P. aeruginosa biofilm formation inhibitors, primary screen, strain PAO1, LB-PBS medium, absorbance 600 nm (AID 1176); details: P. aeruginosa PAO1 growth/biofilm, A600, 12 h; higher = more signal
# [6] = S. cerevisiae RM11-1a growth modifiers, primary screen, strain RM11-1a, OD600, basal, 24 h (AID 1177); details: OD600, 24 h, higher = more signal, called active from +8 up or from −8 down;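 further: cultures grown under basal conditions with no added stressor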
# [7] = E. coli acrAB mutant growth effects, primary screen, E. coli filamentation inducers, strain DRC39, OD650, 24 h (AID 1178); details: higher = more signal, called active from +8 up or from −8 down;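 further: growth measured as culture turbidity by optical density at 650 nm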
# [8] = E. coli acrAB mutant growth effects, primary screen, E. coli filamentation inducers, strain DRC39, OD650, 48 h (AID 1179);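 further: screen aims at cell division blockers that make cells filament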; details: E. coli DRC39 delta-acrAB growth, higher = more signal, called active from +8 up or from −8 down
# [9] = RPMI8226 myeloma cell viability, profiling panel, resazurin fluorescence, basal, 24 h, PK04 Diversity Set (AID 1180); details: higher = more signal;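 further: RPMI8826 multiple myeloma cell line at 5000 cells per well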
# [10] = biological target: E3 ubiquitin-protein ligase XIAP (Homo sapiens) (UniProt P98170); assay: XIAP binders, primary screen, biophysical, small-molecule microarray, fluorescence 635 nm (AID 1181); details: small-molecule microarray binding, higher = more signal;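 further: score merges 667 nm emission and signal to noise over triplicate slides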
# E3 ubiquitin-protein ligase XIAP (Homo sapiens), sequence (P98170 whole entry, looked up): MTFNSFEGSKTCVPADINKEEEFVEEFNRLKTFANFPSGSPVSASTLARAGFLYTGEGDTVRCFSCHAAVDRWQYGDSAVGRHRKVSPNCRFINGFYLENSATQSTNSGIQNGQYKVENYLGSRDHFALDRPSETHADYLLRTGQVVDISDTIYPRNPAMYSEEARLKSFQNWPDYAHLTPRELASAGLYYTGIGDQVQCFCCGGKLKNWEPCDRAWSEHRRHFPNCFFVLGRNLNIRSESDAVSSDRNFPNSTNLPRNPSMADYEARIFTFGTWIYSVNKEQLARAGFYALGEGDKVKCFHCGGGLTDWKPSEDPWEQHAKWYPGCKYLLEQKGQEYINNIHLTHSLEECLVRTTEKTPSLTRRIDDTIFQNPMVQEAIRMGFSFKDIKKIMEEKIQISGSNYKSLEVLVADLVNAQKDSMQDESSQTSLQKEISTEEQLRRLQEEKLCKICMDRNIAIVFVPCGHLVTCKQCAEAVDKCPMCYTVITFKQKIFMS
# [11] = system: XIP peptide (Xip251-270) binding; assay: small-molecule binders of XIP peptide, primary screen, biochemical, small-molecule microarray, fluorescence 635/667 nm, 0.1 µg/mL protein (AID 1182); details: fluorescent protein binding, 635 nm, higher = more signal, called active from +8 up or from −8 down
# XIP peptide (Xip251-270) = assay: small-molecule binders of XIP peptide, primary screen, biochemical, small-molecule microarray, fluorescence 635/667 nm, 0.5 µg/mL protein (AID 1183); details: small-molecule microarray binding, fluorescence 635 nm; higher = more signal
# [12] = Plasmodium falciparum growth inhibition, primary screen, strain 3D7, DAPI fluorescence, 100 nL (AID 1184);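 further: parasites grown inside human red blood cells in medium with human serum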; details: P. falciparum 3D7 growth, 3 d, higher = more signal
# [13] = biological target: Homeobox protein Hox-A13 (Mus musculus) (UniProt Q62424); assay: inhibitors of HoxA13-DNA binding, primary screen, biochemical, fluorescence polarization, labeled oligonucleotide (AID 1185); details: 15 min, higher = more signal, called active from +8 up or from −8 down
# Homeobox protein Hox-A13 (Mus musculus), sequence (Q62424 whole entry, looked up): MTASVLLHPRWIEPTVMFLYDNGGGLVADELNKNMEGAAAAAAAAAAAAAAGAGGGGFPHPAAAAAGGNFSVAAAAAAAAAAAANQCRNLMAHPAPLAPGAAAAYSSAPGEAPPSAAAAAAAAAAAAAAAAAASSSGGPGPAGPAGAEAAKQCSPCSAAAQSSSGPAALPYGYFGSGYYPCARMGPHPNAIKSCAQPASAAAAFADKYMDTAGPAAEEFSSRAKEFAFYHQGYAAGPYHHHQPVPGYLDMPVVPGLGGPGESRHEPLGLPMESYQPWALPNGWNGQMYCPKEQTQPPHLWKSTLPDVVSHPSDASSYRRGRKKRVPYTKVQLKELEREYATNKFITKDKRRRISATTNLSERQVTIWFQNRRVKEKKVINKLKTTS
# [14] = inhibitors of hydroxyurea-induced Chk1 phosphorylation, primary screen, imaging, HeLa, phospho-Chk1 antibody, percent positive cells (AID 1186); details: hydroxyurea-induced phospho-Chk1 immunofluorescence imaging, higher = more signal
# [15] = inhibitors of hydroxyurea-induced Chk1 phosphorylation, primary screen, imaging, HeLa, phospho-Chk1 nuclear intensity (AID 1187); details: hydroxyurea-induced phospho-Chk1 immunofluorescence imaging, higher = more signal
Compound,z-score [1],z-score [2],z-score [3],composite z-score [4],z-score [5],z-score [6],z-score [7],z-score [8],z-score [9],composite z-score [10],composite z-score [11],composite z-score (XIP peptide (Xip251-270)),z-score [12],z-score [13],z-score [14],z-score [15]
CCCN1C(=O)[C@]2(CCS(=O)(=O)c3ccccc3)N=C(c3ccc(OCCCO)cc3)O[C@@H]2c2ccccc21,-0.264,-0.443 (inactive),-0.278 (inactive),0.507 (inactive),0.0279 (inactive),0.492 (inactive),1.82 (inactive),0.544 (inactive),-0.967,-0.0773,-0.0893 (inactive),0.11,-2.6,-5.36 (inactive),-0.701 (inactive),-0.918 (inactive)
CCOC1=C2C(CN(S(=O)(=O)c3ccc(C)cc3)C2c2ccc(C)cc2)C2C(=O)N(c3ccccc3)C(=O)C2C1 (centres undefined),-0.635,0.941 (inactive),-0.193 (inactive),-1.12 (inactive),-0.2 (inactive),0.413 (inactive),-0.392 (inactive),0.758 (inactive),0.366,-0.0773,-0.0729 (inactive),0.457,0.694,-1.82 (inactive),0.218 (inactive),0.402 (inactive)
CC(C)C(=C=CC[C@@H](O)c1ccccc1OCCO)CCO,0.61,-13 (active),0.11 (inactive),-5.28 (inactive),-0.0828 (inactive),0.413 (inactive),0.272 (inactive),0.123 (inactive),1.28,-0.318,0.305 (inactive),-0.161,-0.637,-2.91 (inactive),-0.306 (inactive),0.231 (inactive)
COc1ccc([Si](C)(C)[C@H]2[C@H](CCO)O[C@@]3(C(=O)N(Cc4ccc(N5C(=O)COc6ccccc65)cc4)c4ccccc43)[C@@H]2C)cc1,-1.97,0.573 (inactive),-4.21 (inactive),-0.349 (inactive),3.06 (inactive),3.3 (inactive),0.404 (inactive),-0.288 (inactive),-5.05,0.144,0.0409 (inactive),0.254,-1.95,-0.911 (inactive),-0.661 (inactive),-1.02 (inactive)
CC(C)N1C(=O)[C@@]2(Cc3ccccc31)c1ccccc1C(=O)N(C1CCCCC1)[C@H]2c1ccc(CO)cc1,2.02,-0.536 (inactive),0.843 (inactive),-18.9 (active),-0.255 (inactive),-0.719 (inactive),0.589 (inactive),0.443 (inactive),0.917,-0.209,-0.091 (inactive),0.709,-0.288,-0.666 (inactive),-0.0292 (inactive),0.029 (inactive)
COC(=O)c1c(CC[C@@H](CO)NC(=O)N2CCC[C@H]2Cn2cc(-c3ccccn3)nn2)oc(C(C)=O)c1C(=O)OC,0.422,-0.835 (inactive),0.608 (inactive),-0.492 (inactive),-0.252 (inactive),-1.19 (inactive),1.28 (inactive),0.835 (inactive),0.426,-0.0351,1.82 (inactive),0.667,-1.04,-2.59 (inactive),-0.828 (inactive),-0.692 (inactive)
CCCCCCC#C[Si](O[C@H](c1ccccc1)c1cn([C@H](CO)Cc2ccccc2)nn1)(C(C)C)C(C)C,1.13,-1.93 (inactive),0.389 (inactive),-3.69 (inactive),0.395 (inactive),-0.297 (inactive),0.953 (inactive),1.57 (inactive),0.881,-0.157,0.207 (inactive),0.0718,0.221,-1.34 (inactive),-0.653 (inactive),-0.496 (inactive)
COc1ccc(C(O)C2C=CC3C(=O)N(C)C(=O)C3N2N2CCCCC2)c2ccccc12 (centres undefined),-1.2,-1.78 (inactive),-1.64 (inactive),0.238 (inactive),0.503 (inactive),0.806 (inactive),-0.413 (inactive),-0.68 (inactive),-1.71,-0.202,0.591 (inactive),0.637,-0.179,-4.89 (inactive),0.294 (inactive),0.312 (inactive)
COC(=O)[C@@]1(Cc2ccc(OC)cc2)[C@H]2c3cc(C(=O)N4CCCC4)n(Cc4ccc(OC)c(OC)c4)c3C[C@H]2CN1C(=O)c1ccccc1,0.277,1.66 (inactive),-0.994 (inactive),-0.245 (inactive),0.259 (inactive),0.744 (inactive),-0.333 (inactive),-0.888 (inactive),-0.636,-0.0541,1.27 (inactive),0.653,-1.65,-4.91 (inactive),0.666 (inactive),0.699 (inactive)
Cc1ccc(S[C@]2(C(=O)NCC(C)C)CC(=O)N(Cc3cc(C(F)(F)F)cc(C(F)(F)F)c3)[C@@H]2c2ccc(CO)cc2I)cc1,-0.0295,-3.38 (inactive),-2.99 (inactive),-0.83 (inactive),-0.522 (inactive),-1.19 (inactive),-0.155 (inactive),-0.586 (inactive),-2.27,-0.17,0.861 (inactive),0.569,-0.433,-2.28 (inactive),0.208 (inactive),0.473 (inactive)
O=C1[C@H]2C=C(Br)[C@H](C[C@@H]2OCCCCO)[C@@]12CO2,-0.312,-0.172 (inactive),-0.718 (inactive),0.228 (inactive),0.13 (inactive),0.614 (inactive),-0.649 (inactive),-0.808 (inactive),-0.133,-0.0749,0.091 (inactive),0.141,-0.234,-1.71 (inactive),-0.0513 (inactive),-0.265 (inactive)
CC(C)[C@@H](CO)NC(=O)[C@H]1[C@@H](c2ccccc2)N(c2ccccc2)O[C@@H]1C,0.872,-2.53 (inactive),0.751 (inactive),-0.857 (inactive),0.0573 (inactive),1.2 (inactive),-0.323 (inactive),0.506 (inactive),0.566,-0.0999,-0.795 (inactive),-0.248,0.484,-1.23 (inactive),-0.0482 (inactive),0.564 (inactive)
O=C1c2ccccc2[C@](Cc2ccccc2I)(C(=O)NC2CC2)[C@H](c2ccc(CO)cc2)N1C1CCCCC1,-0.13,0.404 (inactive),0.516 (inactive),1.06 (inactive),0.304 (inactive),2.64 (inactive),-0.0781 (inactive),-0.585 (inactive),0.549,-0.0426,0.247 (inactive),0.743,-1.77,-3.63 (inactive),-0.199 (inactive),-0.0711 (inactive)
COc1ccc(CCN2C(=O)[C@@]3(Cc4ccccc42)c2ccccc2C(=O)N(Cc2ccccc2C(F)(F)F)[C@H]3c2ccc(CO)cc2)cc1,-0.104,0.512 (inactive),0.35 (inactive),-21.6 (active),0.31 (inactive),-0.443 (inactive),-0.0813 (inactive),-0.374 (inactive),-0.816,-0.0102,-0.223 (inactive),0.146,-1.18,0.869 (inactive),-0.389 (inactive),-0.826 (inactive)
O=C1OCCC/C=C\[C@H]2OC34C=CCN(c5ccc6ccccc6c5)C(=O)[C@H]3N(CCCCCCO)C(=O)[C@@H]4C12 (some centres undefined),-0.156,-1.28 (inactive),0.241 (inactive),-1.97 (inactive),0.481 (inactive),-1.49 (inactive),0.374 (inactive),1.01 (inactive),0.152,0.115,0.346 (inactive),0.0339,-0.577,-5.08 (inactive),-0.833 (inactive),-0.428 (inactive)
CN1C(=O)C2C=CC(C(O)c3cccs3)N(Nc3ccccc3)C2C1=O (centres undefined),-0.698,0.702 (inactive),-0.861 (inactive),-0.607 (inactive),0.847 (inactive),-0.0337 (inactive),-0.947 (inactive),-0.724 (inactive),-1.15,0.311,0.193 (inactive),0.356,0.376,-1.14 (inactive),0.482 (inactive),0.35 (inactive)
COc1ccc(CCNC(=O)[C@@]2(Sc3ccc(C)cc3)CC(=O)N(C3CCCCC3)[C@@H]2c2ccc(CO)cc2I)cc1,0.594,0.0658 (inactive),0.175 (inactive),0.43 (inactive),1.34 (inactive),-0.382 (inactive),0.258 (inactive),0.238 (inactive),-1.2,-0.276,0.0537 (inactive),0.753,-2.12,-1.88 (inactive),0.431 (inactive),1.23 (inactive)
C=CCNC(=O)[C@@H]1[C@H]2C(=O)O[C@H](c3ccccc3)[C@H](c3ccccc3)N2[C@H](c2ccccc2OCCO)[C@@]12C(=O)N(C(=O)OCCOC)c1ccc(C#CCNC(N)=O)cc12,-0.359,0.808 (inactive),-0.0716 (inactive),0.0199 (inactive),1.1 (inactive),1.43 (inactive),0.404 (inactive),0.703 (inactive),0.122,0.171,0.347 (inactive),0.66,-0.531,-1.84 (inactive),-0.189 (inactive),-0.159 (inactive)
O=C1NC(=O)C2C1C=CC(C(O)Cc1ccccc1)N2Nc1ccc(Cl)cc1Cl (centres undefined),-0.985,-7.58 (inactive),-1.56 (inactive),-0.276 (inactive),0.53 (inactive),0.181 (inactive),-0.655 (inactive),-0.603 (inactive),-1.04,0.13,0.0966 (inactive),-0.474,0.17,-5.64 (inactive),0.985 (inactive),1.09 (inactive)
